High-throughput results as filed in PubChem.
TDP1 cell CPT: growth inhibition of DT40 Tdp1-/-;hTDP1 cells with camptothecin (screen for TDP1 inhibitors). chicken DT40 Tdp1-/-;hTDP1 cells + 20 nM CPT, ATP luminescence, 48 h. Potency, µM (series often up to 46.2 µM), without a hit: top-dose activity change, negative = growth inhibition, usual class: inhibitors. 420,000 compounds, 12% hits; note: potency is the fitted concentration of half-maximal effect; nearly all actives have a fitted effect of over 55% in size
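Chicken DT40 Tdp1-/- cells stably complemented with human TDP1 were seeded at 400 cells/well in medium containing 20 nM camptothecin, exposed to pin-transferred compounds, and grown at 37 °C for at least 48 hr. Viability was read as ATP luminescence.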
IL1B secr inh: inhibitors of inflammasome signaling (IL-1 beta secretion); THP-1 LPS/ATP IL-1B secretion, AlphaLISA, 16 h; hits give low values; activity change, % at 57.5 µM; 360,000 compounds, 4.7% hits; in the data active = activity change below about -50%; inconclusive = mostly about -30% to -49%
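THP-1 cells pretreated 1 hr with compounds (up to 57.5 uM final), then stimulated with LPS (250 ng/mL final) plus ATP (1.25 mM final); secreted IL-1B measured by AlphaLISA after 16 hr, decreased signal indicating inhibition.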
HT1080 IDH1KD tx: toxicity to HT-1080 IDH1 knockdown cells (counter line). HT-1080 IDH1 knockdown viability, ATP luminescence, 48 h. Potency, µM (titrated, usually from 46.1 µM), for inactives: at the highest dose activity, negative = toxicity, most hits filed as cytotoxic. 360,000 compounds, 2% hits. AID 686971;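 note: potency is the fitted concentration of half-maximal effect; 0% = DMSO wells and -100% = cell-free medium wells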
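In this qHTS, HT-1080 cells depleted of IDH1 are exposed for 48 h at 37 °C to compound titrations. Toxicity is scored from CellTiter-Glo luminescence, with DMSO as full viability and medium alone as none.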
TDP1 cell noCPT: qHTS for Inhibitors of human tyrosyl-DNA phosphodiesterase 1 (TDP1): qHTS in cells in absence of CPT; 420,000 compounds, 15% hits; DT40 Tdp1-/- hTDP1 cells, no CPT, ATP luminescence, 48 h; Potency, µM (top dose mostly 46.2 µM), without a hit: at the highest dose activity change, negative = growth inhibition, usual class: inhibitors; note: potency is the fitted concentration of half-maximal effect; nearly all actives have a fitted effect of over 55% in size
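Growth kinetics read by CellTiter-Glo luminescence after ≥48 hr at 37 °C. Cells: DT40 Tdp1-/- stably carrying human TDP1, 400 per well, compound exposure in the absence of CPT (DMSO vehicle).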
HT1080NT lethal: kills 2HG-producing HT-1080-NT fibrosarcoma cells | HT-1080-NT fibrosarcoma viability, CellTiter-Glo ATP luminescence, 48 h | Potency, µM (top dose mostly 46.1 µM), for the others: top-dose activity, negative = less viability, hits mostly cytotoxic | 360,000 compounds, 1.6% hits | AID 686970;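 note: NT is the 2HG producing partner of a matched IDH1 knockdown line; potency is the fitted concentration of half-maximal effect; 0% = DMSO-treated cells and -100% = media-only wells without cells; nearly all actives have a fitted effect of over 55% in size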
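Viability by CellTiter-Glo luminescence after 48 h compound exposure at 37C of HT-1080-NT cells (750/well, RPMI, 5% FBS). % activity scaled between DMSO wells and medium-only wells, then curve-fitted and categorized by curve class.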
Starred values were filed as active, the others as inactive; ? = inconclusive; . = no result shown; [ ] = another dose, or the depositor's remark. Hits are enriched below; roughly 19% of the tested compounds scored in any of these assays. Unless noted, calls come from the whole dose curve; as a rule, active = well fitted curve in the direction sought with a large enough effect; inconclusive = small, poorly fitted or top-dose-only effect, or another doubt; inactive = no such curve, though single readings can be large; an effect the other way counts as inactive or inconclusive. Unless noted, % is set by controls: 0 for no effect and ±100 for the full control effect.

SMILES | TDP1 cell CPT | IL1B secr inh | HT1080 IDH1KD tx | TDP1 cell noCPT | HT1080NT lethal
N#Cc1cccnc1N1CCN(C(C(=O)NC2CCCC2)c2ccc(F)cc2)CC1 (stereo not drawn) | ? | 0 | 8% | ? | 1%
c1ccc2c(c1)c1ccccc1n1c(-c3ccc4c(c3)OCO4)nnc21 | ? | -57* | 0% | 21µM* | 0%
O=C1CCCN1CCCNS(=O)(=O)c1ccc(F)c(F)c1 | 21% | 6 | 11% | 1% | 19%
Cc1ccc(CNC(=O)CCC2CCCN(Cc3cccc4ncccc34)C2)o1 (stereo not drawn) | ? | 37 | -32% | ? | -4%
O=C(Nc1ccc(S(=O)(=O)Nc2ccccc2)cc1)C1CC1 | ? | -12 | -2% | ? | -3%
CCn1c2ccccc2c2cc(CN3CCN(Cc4ccc(OC)c(OC)c4)CC3)ccc21 | 18µM* | . | . | 23µM* | .
CCOc1cc(CNCc2ccncc2)cc(Br)c1OCc1ccc(F)cc1 | 10µM* | -84* | 11µM* | 11µM* | ?
COc1ccc(C)cc1NC(=O)CCS(=O)(=O)c1ccc2c(c1)oc(=O)n2C | -2% | 63 | 19% | 1% | 10%
Cc1cc(C)cc(N(CCC#N)C(=O)CSC2=Nc3ccccc3C3CC=NN23)c1 (stereo not drawn) | 21µM* | -91* | ? | ? | -27%
Cc1ccc(NC(=O)c2ccccc2-c2ccc(C(F)(F)F)cc2)cc1S(=O)(=O)N1CCOCC1 | ? | -19 | -20% | 15µM* | -23%
CC1CCC2C(C)(C)C3CC12CC[C@]3(C)O (stereo partly drawn) | -12% | . | . | -11% | .
CCN1C(=O)/C(=C/c2ccc(OCc3ccc(C(=O)O)cc3)c(Cl)c2)NC1=S | -5% | -10 | -16% | -3% | -13%
CC(C)CN(C)Cc1c(C(=O)N2CCc3ccccc3C2)nc2ccc(Cl)cn12 | 18µM* | -83* | -29% | 21µM* | ?
Cc1cccc(NC(=O)N2CCc3c(sc4c3CCCC4)C2c2ccc(F)cc2)c1 (stereo not drawn) | ? | . | . | 16µM* | .
c1ccc(C2Nc3cccc4cccc(c34)N2)cc1 | 18µM* | 39 | 4% | -89% | 1%
Cc1ccc2nc(-c3cccc(-c4cccc(Cl)c4)c3)c(NCc3ccccc3)n2c1 | 9.2µM* | 0 | ? | ? | ?
COc1ccc(-c2[nH]ncc2N=Nc2ccccc2)cc1 | ? | -68* | 16µM* | ? | 16µM*
Cc1ccccc1NC(=O)N1CCC(NC(=O)C2CCCCC2)CC1 | -3% | -13 | 13% | -11% | 14%
CCN(CC)c1ccc(/C=N/N(c2ccccc2)c2ccccc2)c(O)c1 | ? | -24 | -12% | ? | -3%
Cc1cc(C(=O)N/N=C/c2ccc(OC(=O)c3ccccc3Br)cc2)n[nH]1 | ? | -9 | -13% | ? | -17%
O=C(CN1C(=O)S/C(=C\c2ccc(Cl)cc2)C1=O)NC1C=CS(=O)(=O)C1 (stereo not drawn) | 5.2µM* | -69* | -9% | ? | -1%
Oc1ccc(/C=N/Nc2nc(-c3ccc(Cl)cc3)cc(C(F)(F)F)n2)cc1 | ? | -99* | 16µM* | ? | ?
COC(=O)CSc1nnc(-c2ccc(OC)c(OC)c2)o1 | 5% | 21 | 8% | -11% | 11%
CC(=O)N1CCC2(CC1)CCN(C(=O)Nc1cccc(F)c1)CC2 | 0% | . | . | -21% | .
CC(C)CN(C(=O)COC(=O)c1c2c(nc3ccccc13)CCC2)c1c(N)n(Cc2ccccc2)c(=O)[nH]c1=O | ? | -51* | -19% | ? | 0%
SMILES | TDP1 cell CPT | IL1B secr inh | HT1080 IDH1KD tx | TDP1 cell noCPT | HT1080NT lethal
CCc1ccc(C(C#N)=CC=Cc2ccccc2)cc1 | ? | ? | ? | 21µM* | -28%
O=C(COc1ccccc1C(=O)Nc1cccc([N+](=O)[O-])c1)Nc1ccc(Br)cc1 | 7.9µM* | . | . | 16µM* | .
CC(NC(=O)Cc1cccs1)C(c1cccs1)N1CCN(c2ccccc2)CC1 (stereo not drawn) | ? | -4 | 0% | ? | 0%
COc1ccc(CC(=O)Nc2nc(-c3ccc(OC)c(OC)c3)cs2)cc1OC | ? | -86* | -29% | 21µM* | ?
CC1=C(C(=O)Nc2ccc(C)cc2C)C(c2ccc(C(=O)O)cc2)n2nc(SCc3ccccc3)nc2N1 (stereo not drawn) | -3% | . | . | -3% | .
Cc1csc(N/N=C/c2ccc(O)c([N+](=O)[O-])c2)n1 | 18µM* | 9 | 2% | 26µM* | 8%
COc1cc(O)ccc1C1CC(=O)Nc2c1c(=O)nc(SCc1ccccc1C)n2C (stereo not drawn) | -19% | . | . | -13% | .
Cc1noc(C)c1S(=O)(=O)N1CCCC(C(=O)c2cccc(OC(C)C)c2)C1 (stereo not drawn) | 2% | 22 | 2% | ? | -3%
CCN(CC)c1nc(-c2ccc(C(C)(C)C)cc2)nc2ccccc12 | 23µM* | . | . | ? | .
CCc1cccc(NC(=O)c2ccc(CNc3c(N4CCCC4)c(=O)c3=O)cc2)c1 | ? | -8 | 0% | ? | 17%
CCCS(=O)(=O)NC(=O)C1(C)CCN(C(=O)c2ccc(C(F)(F)F)cc2)C1 (stereo not drawn) | -19% | 14 | 14% | -13% | 19%
COc1ccc(C(O)c2nc(-c3ccc(OC)c(OC)c3)cs2)cc1 (stereo not drawn) | 13µM* | -2 | 10% | 18µM* | 0%
C[C@H](O)[C@@H]1CN2CCc3c([nH]c4ccccc34)[C@@H]2C[C@@H]1N(C)C(=O)c1ccco1 | ? | 46 | ? | ? | 26µM*
CC[C@@H](C)C(NC(=O)OC(C)(C)C)c1cn([C@@H](Cc2cc3ccccc3[nH]2)C(=O)N2CCN(C(=O)OC(C)(C)C)CC2)nn1 (stereo partly drawn) | 23µM* | ? | -1% | 23µM* | -12%
CSc1nc2c(=S)[nH]c(=S)[nH]c2s1 | ? | 18 | 0% | -29% | 21%
CC(C)CN=C(NS(=O)(=O)c1ccccc1)C(Cl)(Cl)Cl | 4.6µM* | -12 | 6.5µM* | 5.8µM* | 6.5µM*
COC(=O)c1ccc(Cn2c(C)c(C(=O)NCc3ccc(C#N)cc3)sc2=O)o1 | -23% | -17 | ? | -9% | -11%
c1ccc(C2(CNc3ccccn3)CCCC2)cc1 | ? | 6 | ? | ? | 7%
CCOc1c(Br)cc(/C=C2\N=C(C)OC2=O)cc1Br | 21µM* | -1 | 16% | ? | 9%
CCOC(=O)c1cnc2c(C)c(Cl)ccc2c1N1CCN(CC)CC1 | ? | -82* | 15µM* | ? | 15µM*
O=C(Cn1c(=O)n(Cc2nc(-c3ccccc3)no2)c(=O)c2ccccc21)Nc1cccc(C(F)(F)F)c1 | ? | . | . | 21µM* | .
CCCn1c(Oc2ccccc2)nc2c1c(=O)n(C)c(=O)n2C | -22% | 37 | 1% | -29% | -1%
O=S(=O)(Nc1ccc2ccccc2n1)c1ccc2c(c1)CCO2 | -28% | 16 | 0% | ? | 6%
